Test results reported in the supplement of paper PMC10849652.
The full data set covers some 7,900 targets. This sample favours those with a hit. About 0.6% of all pairs of compound and target were hits.

What was measured:
Experiment in all cases: log2 fold change, soluble protein after heating vs DMSO (PISA); higher = thermal stabilisation; K562 cells, 10 uM, 30 min; active = over 0.2 and 3.5 SD of the protein, either way, in both replicates (recomputed)
[1] = compound: COC1=CC=C(C=C1)CN2C=CC3=C2C=C(C=C3)C(=O)NO
Summary of the method: (§1)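 Soluble protein was defined as the supernatant after 21,000xg for 90 min. It came from K562 cells at 2×10^6 cells/mL given 10 μM compound for 30 min, heated in aliquots for 3 min across 48°C-58°C, pooled, and extracted in PBS with 0.5% NP-40 at 4°C, and was quantified by TMTpro 16plex LC-MS/MS with equalised channel sums. Thermal stability against control samples, from duplicates, is reported as log2 fold change.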

filanesib = compound: CON(C)C(=O)N1N=C(c2cc(F)ccc2F)S[C@@]1(CCCN)c1ccccc1 [filanesib]
Summary of the method: as §1

zotarolimus = compound: CO[C@H]1C[C@@H]2CC[C@@H](C)[C@@](O)(O2)C(=O)C(=O)N2CCCC[C@H]2C(=O)O[C@H]([C@H](C)C[C@@H]2CC[C@H](n3cnnn3)[C@H](OC)C2)CC(=O)[C@H](C)/C=C(\C)[C@@H](O)[C@@H](OC)C(=O)[C@H](C)C[C@H](C)/C=C/C=C/C=C/1C [zotarolimus]
Summary of the method: as §1

idasanutlin = compound: COc1cc(C(=O)O)ccc1NC(=O)[C@@H]1N[C@@H](CC(C)(C)C)[C@](C#N)(c2ccc(Cl)cc2F)[C@H]1c1cccc(Cl)c1F [idasanutlin]
Summary of the method: as §1

alisertib = compound: COc1cc(Nc2ncc3c(n2)-c2ccc(Cl)cc2C(c2c(F)cccc2OC)=NC3)ccc1C(=O)O [alisertib]
Summary of the method: as §1

[2] = compound: COc1cc2nc(-c3cc(F)ccc3O)nc(N[C@@H]3CNC[C@H]3C(C)(C)O)c2cc1OC
Summary of the method: as §1

gefitinib = compound: COc1cc2ncnc(Nc3ccc(F)c(Cl)c3)c2cc1OCCCN1CCOCC1 [gefitinib]
Summary of the method: as §1

[3] = compound: COc1cccc2cc(-c3nc([C@H]4CC[C@H](C(=O)O)CC4)n4ncnc(N)c34)[nH]c12
Summary of the method: as §1

lapatinib = compound: CS(=O)(=O)CCNCc1ccc(-c2ccc3ncnc(Nc4ccc(OCc5cccc(F)c5)c(Cl)c4)c3c2)o1 [lapatinib]
Summary of the method: as §1

pictilisib = compound: CS(=O)(=O)N1CCN(Cc2cc3nc(-c4cccc5[nH]ncc45)nc(N4CCOCC4)c3s2)CC1 [pictilisib]
Summary of the method: as §1

[4] = compound: CS(=O)(=O)c1ccc(-c2cnc(N)c(C(=O)Nc3ccccc3)n2)cc1
Summary of the method: as §1

crizotinib = compound: C[C@@H](Oc1cc(-c2cnn(C3CCNCC3)c2)cnc1N)c1c(Cl)ccc(F)c1Cl [crizotinib]
Summary of the method: as §1

[5] = compound: C[C@@H]1COCCN1C2=NC(=NC(=C2)C3(CC3)S(=O)(=O)C)C4=C5C=CNC5=CC=C4
Summary of the method: as §1

[6] = compound: C[C@H](C1=CC=C(C=C1)C(=O)NC2=C3C=CNC3=NC=C2)N
Summary of the method: as §1

duvelisib = compound: C[C@H](Nc1ncnc2nc[nH]c12)c1cc2cccc(Cl)c2c(=O)n1-c1ccccc1 [duvelisib]
Summary of the method: as §1

gandotinib = compound: Cc1cc(Nc2cc(CN3CCOCC3)c3nc(C)c(Cc4ccc(Cl)cc4F)n3n2)n[nH]1 [gandotinib]
Summary of the method: as §1

tozasertib = compound: Cc1cc(Nc2cc(N3CCN(C)CC3)nc(Sc3ccc(NC(=O)C4CC4)cc3)n2)n[nH]1 [tozasertib]
Summary of the method: as §1

[7] = compound: Cc1cc(SCc2sc(-c3ccc(C(F)(F)F)cc3)nc2C)ccc1OCC(=O)O
Summary of the method: as §1

doramapimod = compound: Cc1ccc(-n2nc(C(C)(C)C)cc2NC(=O)Nc2ccc(OCCN3CCOCC3)c3ccccc23)cc1 [doramapimod]
Summary of the method: as §1

ispinesib = compound: Cc1ccc(C(=O)N(CCCN)[C@@H](c2nc3cc(Cl)ccc3c(=O)n2Cc2ccccc2)C(C)C)cc1 [ispinesib]
Summary of the method: as §1

Measured: log2 fold change

PSMD3 (UniProt O43242)
Sequence of UniProt O43242 (O43242 whole entry, looked up): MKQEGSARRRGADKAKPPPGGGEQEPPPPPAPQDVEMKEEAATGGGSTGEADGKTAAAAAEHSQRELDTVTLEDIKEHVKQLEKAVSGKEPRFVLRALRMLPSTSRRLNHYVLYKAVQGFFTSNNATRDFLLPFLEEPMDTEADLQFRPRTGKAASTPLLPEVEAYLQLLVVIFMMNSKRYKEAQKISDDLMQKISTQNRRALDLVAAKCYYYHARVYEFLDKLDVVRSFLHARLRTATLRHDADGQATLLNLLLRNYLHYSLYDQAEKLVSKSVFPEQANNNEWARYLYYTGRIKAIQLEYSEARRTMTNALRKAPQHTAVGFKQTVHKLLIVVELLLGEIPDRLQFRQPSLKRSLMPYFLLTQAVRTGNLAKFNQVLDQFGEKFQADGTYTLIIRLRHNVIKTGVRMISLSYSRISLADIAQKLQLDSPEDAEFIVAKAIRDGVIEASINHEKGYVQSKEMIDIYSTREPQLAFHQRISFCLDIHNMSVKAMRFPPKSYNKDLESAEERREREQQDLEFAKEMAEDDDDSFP
inactive: [1] -0.058 | filanesib 0.061 | zotarolimus 0.021 | idasanutlin 0.003 | alisertib -0.075 | [2] -0.089 | gefitinib -0.035 | [3] -0.011 | lapatinib 0.061 | pictilisib -0.023 | [4] 0.058 | crizotinib 0.003 | [5] -0.003 | [6] 0.094 | duvelisib -0.028 | gandotinib 0.028 | tozasertib 0.033 | [7] 0.047 | doramapimod 0.047 | ispinesib 0.013

PIGG (UniProt Q5H8A4)
Sequence of UniProt Q5H8A4 (Q5H8A4 whole entry, looked up): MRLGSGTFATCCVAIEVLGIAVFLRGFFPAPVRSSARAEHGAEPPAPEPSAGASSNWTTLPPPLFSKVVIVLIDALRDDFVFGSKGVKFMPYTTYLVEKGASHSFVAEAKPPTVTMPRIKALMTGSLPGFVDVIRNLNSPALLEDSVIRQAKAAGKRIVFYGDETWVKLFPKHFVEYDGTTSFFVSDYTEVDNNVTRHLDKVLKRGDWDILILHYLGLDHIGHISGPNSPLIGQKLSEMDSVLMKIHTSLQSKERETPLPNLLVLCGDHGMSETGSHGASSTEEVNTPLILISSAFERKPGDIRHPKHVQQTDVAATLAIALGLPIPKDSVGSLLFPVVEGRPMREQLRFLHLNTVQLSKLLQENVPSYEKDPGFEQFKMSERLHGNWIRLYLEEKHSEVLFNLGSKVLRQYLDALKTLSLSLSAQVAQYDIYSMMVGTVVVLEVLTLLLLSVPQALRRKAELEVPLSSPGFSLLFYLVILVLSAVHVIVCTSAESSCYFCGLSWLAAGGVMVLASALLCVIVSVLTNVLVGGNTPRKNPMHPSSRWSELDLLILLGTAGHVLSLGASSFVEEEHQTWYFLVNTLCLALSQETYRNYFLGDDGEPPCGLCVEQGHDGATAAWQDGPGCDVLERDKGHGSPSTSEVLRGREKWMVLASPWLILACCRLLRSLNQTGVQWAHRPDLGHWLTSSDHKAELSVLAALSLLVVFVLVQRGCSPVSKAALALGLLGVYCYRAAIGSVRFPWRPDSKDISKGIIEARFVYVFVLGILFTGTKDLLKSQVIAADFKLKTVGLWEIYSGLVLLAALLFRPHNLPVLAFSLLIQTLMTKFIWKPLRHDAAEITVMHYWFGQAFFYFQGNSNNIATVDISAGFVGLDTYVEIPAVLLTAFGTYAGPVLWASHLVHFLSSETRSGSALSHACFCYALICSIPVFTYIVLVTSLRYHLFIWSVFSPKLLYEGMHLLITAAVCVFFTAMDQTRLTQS
inactive: [1] -0.01 | filanesib -0.062 | zotarolimus 0.073 | idasanutlin 0.019 | alisertib -0.048 | [2] 0.098 | gefitinib -0.122 | [3] 0.049 | lapatinib 0.046 | pictilisib 0.017 | [4] 0.062 | crizotinib -0.053 | [5] 0.01 | [6] -0.041 | duvelisib 0.046 | gandotinib -0.035 | tozasertib -0.013 | [7] 0.011 | doramapimod 0.098 | ispinesib -0.02

PISD (UniProt Q9UG56)
Sequence of UniProt Q9UG56 (Q9UG56 whole entry, looked up): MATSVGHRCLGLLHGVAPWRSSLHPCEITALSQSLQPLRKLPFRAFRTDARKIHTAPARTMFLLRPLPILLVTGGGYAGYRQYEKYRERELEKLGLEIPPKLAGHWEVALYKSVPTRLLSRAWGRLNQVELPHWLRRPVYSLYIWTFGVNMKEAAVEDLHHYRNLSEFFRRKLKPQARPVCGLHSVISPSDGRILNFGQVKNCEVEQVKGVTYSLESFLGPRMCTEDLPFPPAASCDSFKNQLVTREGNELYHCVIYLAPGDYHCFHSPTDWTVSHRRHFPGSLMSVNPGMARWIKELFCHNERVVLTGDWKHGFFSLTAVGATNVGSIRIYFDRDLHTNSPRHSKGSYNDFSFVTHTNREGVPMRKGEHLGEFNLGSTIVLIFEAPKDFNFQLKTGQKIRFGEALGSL
inactive: [1] -0.018 | filanesib -0.012 | zotarolimus 0.015 | idasanutlin -0.074 | alisertib -0.024 | [2] 0.148 | gefitinib 0.008 | [3] 0.012 | lapatinib -0.009 | pictilisib 0.036 | [4] 0 | crizotinib -0.023 | [5] 0.045 | [6] -0.018 | duvelisib 0.044 | gandotinib -0.004 | tozasertib -0.025 | [7] 0.036 | doramapimod 0.006 | ispinesib 0.02

PRUNE1 (UniProt Q86TP1)
inactive: [1] -0.083 | filanesib -0.047 | zotarolimus 0.026 | idasanutlin 0.023 | alisertib 0.091 | [2] 0.059 | gefitinib 0.006 | [3] -0.007 | lapatinib -0.038 | pictilisib 0.072 | [4] -0.011 | crizotinib -0.064 | [5] -0.002 | [6] -0.026 | duvelisib -0.047 | gandotinib -0.071 | tozasertib 0.097 | [7] 0.056 | doramapimod 0.008 | ispinesib -0.018

PTDSS1 (UniProt P48651)
inactive: [1] -0.015 | filanesib 0.075 | zotarolimus 0.053 | idasanutlin 0.124 | alisertib -0.098 | [2] -0.071 | gefitinib 0.041 | [3] -0.012 | lapatinib 0.04 | pictilisib -0.098 | [4] -0.029 | crizotinib -0.141 | [5] -0.05 | [6] 0.209 | duvelisib -0.225 | gandotinib -0.039 | tozasertib -0.048 | [7] 0.105 | doramapimod 0.151 | ispinesib -0.326

PRKAG1 isoform 3 (UniProt P54619)
Sequence of UniProt P54619 (P54619 whole entry, looked up): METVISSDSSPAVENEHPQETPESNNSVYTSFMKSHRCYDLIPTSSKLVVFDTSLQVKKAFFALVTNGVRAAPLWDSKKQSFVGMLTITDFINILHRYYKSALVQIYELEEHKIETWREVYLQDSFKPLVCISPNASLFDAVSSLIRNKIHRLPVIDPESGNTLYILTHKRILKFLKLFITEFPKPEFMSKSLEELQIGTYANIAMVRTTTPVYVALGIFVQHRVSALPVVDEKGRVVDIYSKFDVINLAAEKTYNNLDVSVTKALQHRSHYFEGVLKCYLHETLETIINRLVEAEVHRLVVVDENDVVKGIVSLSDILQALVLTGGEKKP
inactive: [1] -0.02 | filanesib -0.036 | zotarolimus 0 | idasanutlin -0.004 | alisertib 0.022 | [2] 0.008 | gefitinib 0.002 | [3] 0.049 | lapatinib -0.055 | pictilisib -0.037 | [4] -0.01 | crizotinib -0.114 | [5] 0.006 | [6] -0.023 | duvelisib 0.035 | gandotinib -0.249 | tozasertib -0.032 | [7] 0.004 | doramapimod -0.003 | ispinesib -0.018

PTTG1IP (UniProt P53801)
Sequence of UniProt P53801 (P53801 whole entry, looked up): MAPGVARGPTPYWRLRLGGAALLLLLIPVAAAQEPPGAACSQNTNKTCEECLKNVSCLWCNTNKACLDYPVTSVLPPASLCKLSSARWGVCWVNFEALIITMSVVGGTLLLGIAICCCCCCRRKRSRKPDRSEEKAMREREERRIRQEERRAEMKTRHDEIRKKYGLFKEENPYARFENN
inactive: [1] -0.013 | filanesib -0.186 | zotarolimus -0.124 | idasanutlin -0.004 | alisertib -0.046 | [2] 0.038 | gefitinib 0.158 | [3] 0.007 | lapatinib -0.096 | pictilisib 0.086 | [4] 0.043 | crizotinib 0.1 | [5] 0.102 | [6] -0.044 | duvelisib 0.118 | gandotinib 0.094 | tozasertib 0.107 | [7] -0.075 | doramapimod -0.106

PIK3C3 (UniProt Q8NEB9)
active: duvelisib 0.258
inactive: [1] 0.049 | filanesib 0.221 | zotarolimus 0.016 | idasanutlin -0.055 | alisertib 0.011 | [2] 0.172 | gefitinib 0.062 | [3] 0.007 | lapatinib 0.021 | pictilisib 0.094 | [4] 0.147 | crizotinib -0.037 | [5] -0.125 | [6] 0.06 | gandotinib 0.164 | tozasertib 0.012 | [7] -0.008 | doramapimod 0.127 | ispinesib -0.101

PHAX (UniProt Q9H814)
Sequence of UniProt Q9H814 (Q9H814 whole entry, looked up): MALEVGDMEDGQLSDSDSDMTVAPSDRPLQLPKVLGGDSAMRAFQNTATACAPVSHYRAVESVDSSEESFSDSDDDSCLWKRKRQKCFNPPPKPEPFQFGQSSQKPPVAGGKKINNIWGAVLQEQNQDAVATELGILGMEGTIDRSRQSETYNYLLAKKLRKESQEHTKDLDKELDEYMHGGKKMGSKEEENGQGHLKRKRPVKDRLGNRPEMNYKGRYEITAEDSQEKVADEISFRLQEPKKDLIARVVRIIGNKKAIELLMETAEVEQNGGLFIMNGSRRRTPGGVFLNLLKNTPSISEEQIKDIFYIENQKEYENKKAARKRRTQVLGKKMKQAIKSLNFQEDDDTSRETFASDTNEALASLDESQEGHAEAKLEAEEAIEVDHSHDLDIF
inactive: [1] -0.01 | filanesib 0.045 | zotarolimus 0.004 | idasanutlin 0.018 | alisertib -0.057 | [2] -0.09 | gefitinib 0.007 | [3] 0.032 | lapatinib 0.039 | pictilisib 0.002 | [4] -0.034 | crizotinib 0.097 | [5] -0.036 | [6] -0.01 | duvelisib 0.07 | gandotinib 0.035 | tozasertib 0.082 | [7] -0.062 | doramapimod -0.016 | ispinesib 0.017

PRCP (UniProt P42785)
inactive: [1] 0.009 | filanesib -0.038 | zotarolimus -0.007 | idasanutlin -0.055 | alisertib -0.013 | [2] -0.074 | gefitinib 0.029 | [3] 0.065 | lapatinib -0.014 | pictilisib 0.019 | [4] 0.012 | crizotinib -0.078 | [5] -0.088 | [6] -0.037 | duvelisib 0.045 | gandotinib 0.006 | tozasertib 0.036 | [7] -0.037 | doramapimod -0.034 | ispinesib -0.096

PSMC6 (UniProt P62333)
Sequence of UniProt P62333 (P62333 whole entry, looked up): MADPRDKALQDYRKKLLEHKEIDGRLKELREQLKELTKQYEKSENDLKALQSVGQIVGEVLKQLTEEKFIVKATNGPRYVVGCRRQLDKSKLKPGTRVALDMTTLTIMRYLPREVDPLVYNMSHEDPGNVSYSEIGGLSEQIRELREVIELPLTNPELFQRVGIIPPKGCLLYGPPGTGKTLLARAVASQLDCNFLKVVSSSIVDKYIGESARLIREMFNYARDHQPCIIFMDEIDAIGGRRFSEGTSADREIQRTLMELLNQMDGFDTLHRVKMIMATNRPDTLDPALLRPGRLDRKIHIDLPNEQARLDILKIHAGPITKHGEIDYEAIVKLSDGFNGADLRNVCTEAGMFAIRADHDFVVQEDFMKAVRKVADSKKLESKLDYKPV
inactive: [1] -0.059 | filanesib 0.083 | zotarolimus -0.003 | idasanutlin 0.005 | alisertib -0.093 | [2] -0.024 | gefitinib -0.038 | [3] -0.057 | lapatinib 0.049 | pictilisib -0.054 | [4] 0.032 | crizotinib 0.022 | [5] -0.047 | [6] 0.116 | duvelisib -0.033 | gandotinib 0.054 | tozasertib 0.031 | [7] -0.002 | doramapimod 0.021 | ispinesib 0.007

PCYT1B (UniProt Q9Y5K3)
Sequence of UniProt Q9Y5K3 (Q9Y5K3 whole entry, looked up): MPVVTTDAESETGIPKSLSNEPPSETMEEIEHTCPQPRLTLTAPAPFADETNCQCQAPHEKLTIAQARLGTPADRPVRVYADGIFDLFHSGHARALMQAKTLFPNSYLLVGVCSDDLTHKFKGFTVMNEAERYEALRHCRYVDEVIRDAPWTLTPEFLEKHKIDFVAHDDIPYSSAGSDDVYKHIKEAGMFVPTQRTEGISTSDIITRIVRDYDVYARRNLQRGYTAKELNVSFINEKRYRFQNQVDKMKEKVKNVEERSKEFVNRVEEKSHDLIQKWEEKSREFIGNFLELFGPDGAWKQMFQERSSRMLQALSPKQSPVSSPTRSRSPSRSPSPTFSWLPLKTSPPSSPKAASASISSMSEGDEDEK
inactive: [1] 0.005 | filanesib 0.026 | zotarolimus 0 | idasanutlin -0.029 | alisertib -0.156 | [2] 0.131 | gefitinib -0.051 | [3] 0.018 | lapatinib -0.019 | pictilisib -0.12 | [4] -0.008 | crizotinib -0.109 | [5] 0.147 | [6] -0.109 | duvelisib -0.019 | gandotinib -0.088 | tozasertib 0.024 | [7] 0.044 | doramapimod -0.036 | ispinesib 0.12

PLBD1 (UniProt Q6P4A8)
Sequence of UniProt Q6P4A8 (Q6P4A8 whole entry, looked up): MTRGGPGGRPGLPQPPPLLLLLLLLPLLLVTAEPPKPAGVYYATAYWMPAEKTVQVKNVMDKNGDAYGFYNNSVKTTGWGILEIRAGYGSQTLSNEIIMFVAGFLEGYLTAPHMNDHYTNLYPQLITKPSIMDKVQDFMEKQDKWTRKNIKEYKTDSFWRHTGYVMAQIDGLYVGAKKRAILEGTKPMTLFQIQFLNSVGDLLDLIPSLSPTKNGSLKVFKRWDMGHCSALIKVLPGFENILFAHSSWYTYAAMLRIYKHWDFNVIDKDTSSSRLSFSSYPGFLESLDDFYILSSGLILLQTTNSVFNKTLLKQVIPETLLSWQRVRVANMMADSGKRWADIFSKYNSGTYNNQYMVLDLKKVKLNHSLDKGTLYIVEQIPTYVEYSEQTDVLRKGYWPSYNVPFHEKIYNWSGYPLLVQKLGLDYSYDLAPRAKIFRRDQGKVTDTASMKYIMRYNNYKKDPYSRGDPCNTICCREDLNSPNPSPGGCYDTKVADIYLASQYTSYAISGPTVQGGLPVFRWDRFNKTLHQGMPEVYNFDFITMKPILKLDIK
inactive: [1] -0.076 | filanesib -0.051 | zotarolimus -0.057 | idasanutlin 0.019 | alisertib 0.169 | [2] -0.016 | gefitinib 0.019 | [3] 0.048 | lapatinib 0.03 | pictilisib 0.039 | [4] -0.01 | crizotinib -0.082 | [5] 0.009 | [6] -0.032 | duvelisib 0.01 | gandotinib 0.011 | tozasertib -0.005 | [7] -0.032 | doramapimod -0.007 | ispinesib 0.016

PCBP2 (UniProt F8VRH0)
inactive: [1] 0.139 | filanesib 0.107 | zotarolimus 0.013 | idasanutlin 0.218 | alisertib 0.305 | [2] -0.34 | gefitinib 0.055 | [3] -0.21 | lapatinib 0.06 | pictilisib -0.231 | [4] -0.181 | crizotinib -0.075 | [5] -0.22 | [6] -0.267 | duvelisib -0.299 | gandotinib 0.013 | tozasertib -0.055 | [7] 0.074 | doramapimod -0.225

PRKCE (UniProt Q02156)
Sequence of UniProt Q02156 (Q02156 whole entry, looked up): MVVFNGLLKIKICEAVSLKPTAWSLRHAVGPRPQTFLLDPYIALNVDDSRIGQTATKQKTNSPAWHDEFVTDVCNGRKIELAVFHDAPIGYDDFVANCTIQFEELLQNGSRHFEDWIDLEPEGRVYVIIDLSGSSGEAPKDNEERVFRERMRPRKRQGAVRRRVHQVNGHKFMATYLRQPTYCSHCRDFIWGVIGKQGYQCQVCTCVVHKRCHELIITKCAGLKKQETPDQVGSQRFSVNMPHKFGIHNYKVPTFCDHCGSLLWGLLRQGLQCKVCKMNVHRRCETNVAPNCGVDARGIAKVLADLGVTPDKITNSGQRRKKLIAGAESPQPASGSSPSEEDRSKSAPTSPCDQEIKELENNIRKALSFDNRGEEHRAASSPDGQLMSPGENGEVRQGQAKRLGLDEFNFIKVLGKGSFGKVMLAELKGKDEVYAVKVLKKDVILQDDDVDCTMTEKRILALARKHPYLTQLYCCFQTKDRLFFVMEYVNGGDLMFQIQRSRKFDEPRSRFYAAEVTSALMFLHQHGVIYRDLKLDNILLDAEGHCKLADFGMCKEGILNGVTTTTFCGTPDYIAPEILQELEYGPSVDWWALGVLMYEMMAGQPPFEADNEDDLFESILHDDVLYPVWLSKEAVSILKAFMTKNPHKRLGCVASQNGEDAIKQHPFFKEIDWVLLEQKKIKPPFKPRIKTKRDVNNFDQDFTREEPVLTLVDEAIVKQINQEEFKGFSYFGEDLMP
inactive: [1] -0.024 | filanesib -0.082 | zotarolimus 0 | idasanutlin -0.085 | alisertib -0.078 | [2] 0.012 | gefitinib 0.029 | [3] -0.104 | lapatinib 0.025 | pictilisib 0.099 | [4] 0.051 | crizotinib -0.071 | [5] 0.083 | [6] -0.168 | duvelisib 0.032 | gandotinib -0.092 | tozasertib 0.071 | [7] 0.055 | doramapimod -0.003

PDCD4 (UniProt Q53EL6)
inactive: [1] 0.055 | filanesib -0.153 | zotarolimus 0.251 | idasanutlin -0.161 | alisertib -0.025 | [2] 0.018 | gefitinib 0.057 | [3] 0.16 | lapatinib 0.032 | pictilisib 0.083 | [4] 0.096 | crizotinib 0.09 | [5] 0.303 | [6] 0.007 | duvelisib 0.133 | gandotinib -0.141 | tozasertib 0.126 | [7] 0.066 | doramapimod -0.047 | ispinesib 0.039
